The values that follow come from PubChem BioAssay (NCI).

The structures appear in SMILES notation. Compounds without any hit were thinned out: in the full panel of roughly 79,000, 15% have a hit. Calls of active or inactive are those of the source. Rule as the data show it: active = growth inhibition above about 70%; inactive = the rest.

The assay can be described thus: NCI Yeast Anticancer Drug Screen. Data for the rad18 strain (AID 177). Particulars: S. cerevisiae rad18 mutant growth inhibition; at 1.2 µM; hits give high values. The method in brief: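 Steps: expose repair-mutant yeast to compound; measure growth; express as inhibition relative to vehicle control.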
Consider `C/C(=N\NC(=S)SCc1ccccc1)c1ccccn1`, for which the growth inhibition was 39% (inactive).
As to `CC[C@@]1(O)C(=O)OCc2c1cc1n(c2=O)Cc2cc3c(N)cccc3nc2-1`, the growth inhibition is -10% (inactive).
For `CN(C)c1ccc(Sc2ccc3nc(N)nc(N)c3c2)cc1` the value was 3% (inactive); for `CC(=O)OCCOCNC(=S)N/N=C(\C)c1cnccn1`, 7% (inactive); for `COc1ccc(C2c3cc4c(cc3OC(C)(O)C2C)OCO4)c(OC)c1` (stereo not drawn), 1% (inactive).
`COc1cc(C2SCC(=O)N2c2ccc(-c3ccc(-n4c(-c5ccccc5)nc5ccccc5c4=O)cc3)cc2)cc(OC)c1OC` (stereo not drawn): the growth inhibition was -3% (inactive).
For the compound `COc1ccc(Br)c(C(=O)Sc2nnnn2-c2cccc(Cl)c2)c1`, the growth inhibition is -24% (inactive).
`O=C(NNc1ccnc2cc(Cl)ccc12)/C(=C\c1ccccc1Cl)NC(=O)c1ccccc1`: the growth inhibition was -1% (inactive).
For `CSC(=S)Nc1cccc(C)n1` the value was -20% (inactive); for `O=C(/C=C\c1ccc(Cl)cc1Cl)c1cccs1`, 3% (inactive).
As to `COc1ccc(-c2cn(-c3ccc(I)cc3)c3ncnc(N)c23)cc1`, the growth inhibition was -5% (inactive).
Turning to `CN(C)c1ccc(C(C#N)=C(C#N)C#N)cc1`, the growth inhibition was 0% (inactive).
In the case of `COc1cc(/C=C2\CCc3ccccc3C2=O)cc(OC)c1OC`, the growth inhibition is 5% (inactive).
Regarding `CC(C)/C(Cl)=N\OC(=O)Nc1cccc(Cl)c1`, the growth inhibition was -7% (inactive).
On to `CC1(C)[C@@H]2CC[C@]1(C)[C@H](OC(=O)CSC#N)C2`, for which the growth inhibition is 9% (inactive).
The same measure for `NNC(=O)CCc1ccc2ccc3ccccc3c2c1`: 17% (inactive); for `COc1ccc(/C(C)=N/OC(=O)c2c(-c3ccccc3Cl)noc2C)cc1CN1CCOCC1`: -16% (inactive).
Regarding `C=CC(C)(O)CCC1C(=C)C(O)CC2C(C)(C)CCCC12C` (stereo not drawn), the growth inhibition was -14% (inactive).
The same measure for `S=C(Nc1ccc(Cl)c(Cl)c1)SCc1ccc2c(c1)OCO2`: -7% (inactive); for `COc1cc(C2C3=C(COC3=O)Oc3cc4c(cc32)OCO4)ccc1O` (stereo not drawn): 2% (inactive); for `S=C(Nc1ccc(Cl)cc1)SC1CCCCC1`: -8% (inactive).
Regarding `Nc1nc(-c2cccnc2)cc(-c2cc(-c3cccnc3)nc(N)n2)n1`, the growth inhibition is -2% (inactive).
Turning to `COC1=CC(=O)C2C(C1=O)C(c1ccc(Cl)cc1)[C@@H]2C` (stereo partly drawn), the growth inhibition was 14% (inactive).
The same measure for `c1ccc(-c2nc3cccnc3s2)cc1`: 3% (inactive); for `O=[N+]([O-])c1cc(CCl)ccc1CCl`: 32% (inactive).
For `COc1ccc(/C=C2\SC(=S)N(/C=C/c3nc4ccccc4[nH]c3=O)C2=O)cc1OC` the value was 10% (inactive); for `CCCN(CCC)CC(O)c1cc(-c2ccc(Cl)cc2)nc2c(C)c(Cl)ccc12` (stereo not drawn), -4% (inactive); for `O=C(Nc1ccccc1)OCCc1ccc(Cl)c(Cl)c1`, -4% (inactive).
With `C#CCCCc1ccccc1`, the growth inhibition was -56% (inactive).
For `CC(=O)Cc1ccc[cH-]1.[Fe+2].c1cc[cH-]c1`, the growth inhibition was 6% (inactive).
Consider `Cc1cc(I)ccc1N`, for which the growth inhibition is -18% (inactive).
Turning to `FC(F)(F)c1cc(NC(=S)N2c3ccccc3-n3cccc3C2c2cccnc2)cc(C(F)(F)F)c1` (stereo not drawn), the growth inhibition is -1% (inactive).
The same measure for `CC(C)(CN1CCCCC1)C(=O)CC(SCCS(=O)(=O)O)c1ccc(Br)cc1` (stereo not drawn): 2% (inactive); for `C[Si](C)(C)CNC(=O)OCc1ccccc1`: -3% (inactive); for `CC(C(=O)N1C(=O)N(C(=O)[C@H](C)C(O)c2ccccc2)[C@H](c2ccccc2)[C@H]1c1ccccc1)[C@@H](O)c1ccccc1` (stereo partly drawn): 0% (inactive).
As for `Oc1cccc2c(Cl)ccnc12`, the growth inhibition was 33% (inactive).
`O=C1C=CC(=C(c2ccccc2)c2ccccc2)c2ccccc21`: the growth inhibition was 6% (inactive).
Take `S=C(S)NN1CCOCC1`: the growth inhibition is 87% (active).
